Records with an inconclusive call do not appear. Where a call stands in place of a potency, no number is given. Activity calls are given as the source filed them. Calls follow the shape of the dose curve; as a rule, active = well fitted cell-killing curve with a large enough effect; inconclusive = small, poorly fitted or top-dose-only effect; inactive = flat fitted curve, though single readings scatter.
Potency is read from the fitted curve at half-maximal effect.

The nature of this experiment: Quantitative highthroughput screen to assess conditional lethalithy of P12 Ichikawa cells grown in RPMI1640 with untreated serum (RPMI+s) (AID 1963881). Also: nearly all actives have a fitted effect of over 35% in size. To be noted: ATP luminescence, 48 h; Potency: viability; series mostly up to 45.8 µM. An excerpt:
Assay Provider: Jason Cantor Ph.D.
Department of Biochemistry
University of Wisconsin-Madison, Madison, WI, USA
Chemical screening studies have identified drug sensitivities across hundreds of cancer cell lines but most putative therapeutics fail to translate. Discovery and development of drug candidates in models that more accurately reflect nutrient levels in human blood is a major challenge. Here we performed high-throughput screens in conventional versus Human Plasma-Like Medium (HPLM) to identify compounds that were "missed" when screening using the artificial culture condition. Sets of conditional anticancer compounds spanned phases of clinical development and included non-oncology drugs were assessed. […] We also traced conditional phenotypes for several chemotherapeutics to availability of HPLM-specific metabolites and confirmed others for compounds whose reported targets are encoded by nonessential genes. Our findings establish generalizable strategies for exploiting conditional lethality in HPLM to reveal therapeutic candidates and mechanisms of action in cancer cells.
Described herein are the results of each viability screens against three cell lines: NOMO1 (an acute myeloid leukemia cell line); P12-Ichikawa (a T-cell acute lymphoblastic leukemia); and SEM (a B-cell ALL). Each assay was screened using 3 different cell culture media: homemade human plasma-Like medium with 10% dialyzed fetal bovine serum (HPLM+ds); RPMI1640 with 10% untreated FBS and 5mM glucose (RPMI+s); and RPMI1640 with 10% dialyzed fetal bovine serum and 5 mM glucose (RPMI+ds).
PROTOCOL TABLE (as described by Inglese J, Shamu CE and Guy RK. 2007)
SEQUENCE No. (e.g., 1, 2, 3, etc.); […] (e.g., Cells, Incubation, Reagent, etc.); VALUE and DESCRIPTION.
1; Cells; 5 uL; white, solid bottom 1536-well Greiner assay plate.
2; Compounds; 23 nL; Kalypsis pin tool (Wako USA) equipped with a 1536-well pin head to transfer to the assay plates.
3; Incubation; 48 hours; 37C incubation.
4; Reagent; 3 uL; CellTiter Glo (Promega).
5; Incubation; 5 min, room temperature
6; Detection; Luminescence, Viewlux PerkinElmer.
NOTES (numbers refer to Sequence numbers above)
1. Briefly, 5 ul of cell reagent was dispensed using a Multidrop Combi Dispenser. The NOMO1 and SEM cells were plated at 500 cells/well and the P12-Ichikawa line at 1000 cells/well.
2. After seeding the cells, 23 nL of MIPE 4.1 library compounds (in DMSO) were added to each plate using a Kalypsys 1536 Pintool dispenser. Bortezomib at final concentration of […] and DMSO were added to each plate as positive and negative controls respectively. For each screen, MIPE 4.1 compounds were added over an eleven-point concentration range […] in 3-fold dilutions.
3. Each plate was covered with a stainless steel gasketed lid to prevent evaporation and incubated for 48 hour at 37C, 95% relative humidity, and 5% CO2.
4-5. Three microliter CellTilter-GloTM luminescent substrate mix (Promega) reagent was added to the assay plate and incubated at room temperature for 5 min.
6. The luminescence signal was measured using a ViewLux (PerkinElmer) multiplate reader with a 2 second exposure time per plate. Data for each compound were normalized as percent viability such that measurements for DMSO and the empty well controls in each plate were defined as 100% and 0%, respectively.
Consider `Nc1nc(=S)c2[nH]cnc2[nH]1`, for which the Potency was 20900 nM (active). For `CCCCN1CCC(CNC(=O)c2c3n(c4ccccc24)CCCO3)CC1`, the Potency is 16600 nM (active).

Regarding `Cc1cc(OCCCc2c(C(=O)O)n(Cc3cccnc3)c3c(-c4c(COc5ccc(N6CCN([S+](C)(=O)[O-])CC6)cc5)nn(C)c4C)cccc23)cc(C)c1Cl`, the Potency result is “inactive”. In the case of `NC[C@H]1O[C@H](O[C@H]2[C@@H](O)[C@@H](O[C@H]3O[C@H](CO)[C@@H](O)[C@H](N)[C@@H]3O)[C@H](N)C[C@@H]2N)[C@H](N)C[C@H]1O`, the Potency result is “inactive”. The figure for `Nc1cc(C(F)(F)F)c(-c2cc(N3CCOCC3)nc(N3CCOCC3)n2)cn1` is 1660 nM (active); for `O=S(=O)(NCCNCC=Cc1ccc(Br)cc1)c1cccc2cnccc12` it is “inactive”; for `CCOc1cc(N)c(Cl)cc1C(=O)NCC1CN(Cc2ccc(F)cc2)CCO1` (stereo not given) it is “inactive”. With `O=c1c(O)c(-c2cc(O)c(O)c(O)c2)oc2cc(O)cc(O)c12` the entry was “inactive”; with `CC[C@H](NC(C)C)[C@H](O)c1ccc(O)c2[nH]c(=O)ccc12`, “inactive”. For `CCOC(=O)[C@H](CCc1ccccc1)N[C@@H](C)C(=O)N1CCCC1C(=O)O` (stereo not given in full), the Potency result was “inactive”. In the case of `Nc1nc2c(c(=O)[nH]1)N(C=O)[C@H](CNc1ccc(C(=O)N[C@@H](CCC(=O)O)C(=O)O)cc1)CN2`, the Potency is 2640 nM (active). With `COc1ccc(Nc2cc(-c3cnc(N)nc3)nc(N3CCOCC3)n2)cn1` the figure was 2350 nM (active). On to `CN1CCC(=C2c3ccccc3CC(=O)c3sccc32)CC1`, for which the Potency result was “inactive”. `CC(=CC(=O)Nc1ccccc1C(=O)O)c1ccc2ccccc2c1`: the Potency entry is “inactive”. Take `NC[C@H](O)c1ccc(O)c(O)c1`: the Potency result was “inactive”. Take `COc1cc2nccc(Oc3ccc(NC(=O)C4(C(=O)Nc5ccc(F)cc5)CC4)cc3)c2cc1OC`: the Potency is 20900 nM (active). The figure for `CC(C)(O)Cn1c(NC(=O)c2ccc(-c3cn[nH]c3)s2)nc2cc(CN3CCOCC3)ccc21` is 2960 nM (active); for `CCN(C(=O)c1c(O)c2c(Cl)cccc2n(C)c1=O)c1ccccc1` it is 2350 nM (active).

For the compound `O=C(c1ccc(C=Cc2n[nH]c3ccccc23)cc1)N1CCNCC1`, the Potency was 935 nM (active). The figure for `CCCn1c(=O)c2[nH]c(-c3cnn(Cc4cccc(C(F)(F)F)c4)c3)nc2n(CC)c1=O` is 418 nM (active). Consider `N[C@@H](Cc1ccc(O)c(O)c1)C(=O)O`, for which the Potency result is “inactive”. Turning to `O=C(C=Cc1c(C(=O)O)[nH]c2cc(Cl)cc(Cl)c12)Nc1ccccc1`, the Potency result was “inactive”. With `COc1ccc2c(Oc3ccc(NC(=O)c4c(C)n(CC(C)(C)O)n(-c5ccccc5)c4=O)cc3F)ccnc2c1` the entry was “inactive”; with `OC(CCN1CCCCC1)(c1ccccc1)C1CC2C=CC1C2` (stereo not given), “inactive”; with `CC(C)C(=O)Oc1ccc(CO)cc1[C@H](CCN(C(C)C)C(C)C)c1ccccc1`, “inactive”. As to `Cc1cn2c(-c3cn[nH]c3)cnc2c(Nc2ccc(C(=O)N3CCNCC3)cc2F)n1`, the Potency is 18700 nM (active). Take `CCCC(CCC)C(=O)O`: the Potency entry is “inactive”. With `CN(C)CC(=O)N1CCC(c2ccc(NC(=O)c3ncc(C#N)[nH]3)c(C3=CCCCC3)c2)CC1` the entry was “inactive”; with `Cn1cc(-c2ccc(F)c(C(F)(F)F)c2)nc1C1CCN(c2ncnc3[nH]ncc23)CC1`, “inactive”. Regarding `O=C(Nc1ccccc1-c1cn2c(CN3CCNCC3)csc2n1)c1cnc2ccccc2n1`, the Potency was 26400 nM (active). For the compound `NS(=O)(=O)OC[C@@H]1C[C@@H](n2ccc3c(N[C@H]4CCc5ccccc54)ncnc32)C[C@H]1O`, the Potency is 2090 nM (active). `CC(C)(O)CC[C@@H](O)[C@](C)(O)[C@H]1CC[C@@]2(O)C3=CC(=O)[C@@H]4C[C@@H](O)[C@@H](O)C[C@]4(C)[C@@H]3CC[C@]12C`: the Potency result was “inactive”. Take `CN[C@H]1[C@@H](O[C@@H]2[C@H](O[C@@H]3[C@@H](O)[C@@H](O)[C@@H](N=C(N)N)[C@@H](O)[C@@H]3N=C(N)N)O[C@H](C)[C@@]2(O)C=O)O[C@@H](CO)[C@@H](O)[C@H]1O`: the Potency result was “inactive”. In the case of `CCOc1ccc(Cc2cc([C@@H]3O[C@H](CO)[C@@H](O)[C@H](O)[C@@H]3O)ccc2Cl)cc1`, the Potency entry was “inactive”. For the compound `CNC(=O)[C@H](Cc1ccccc1)NC(=O)[C@H](CC(C)C)[C@H](CSc1cccs1)C(=O)NO`, the Potency is 9350 nM (active). On to `COc1ccc([C@@H]2CC(=O)c3c(O)cc(O[C@@H]4O[C@H](CO[C@@H]5O[C@@H](C)[C@H](O)[C@@H](O)[C@@H]5O)[C@@H](O)[C@H](O)[C@@H]4O)cc3O2)cc1O`, for which the Potency entry was “inactive”. As for `Cc1nn(C)c2c1C(c1ccc(C(F)(F)F)cc1)C(C#N)=C(N)O2` (stereo not given), the Potency result was “inactive”. On to `CN(C)Cc1c(C(=O)NCCOc2ccc(C(=O)NO)cc2)oc2ccccc12`, for which the Potency is 2090 nM (active). Regarding `COc1ccc(C=Cc2cc(OC)c(OC)c(OC)c2)cc1O`, the Potency entry was “inactive”. Turning to `Cc1cc2c(F)c(Oc3ncnn4cc(OC[C@@H](C)O)c(C)c34)ccc2[nH]1`, the Potency was 18700 nM (active).
